40 molecules from PubChem BioAssay (NCATS) can be followed below.

The structures appear in SMILES notation. Records with an inconclusive call do not appear. Active and inactive are the calls of the source. The call rests on the fitted dose curve; in most records, active means well fitted inhibition curve with a large enough effect; inconclusive means small, poorly fitted or top-dose-only effect; inactive means flat fitted curve, though single readings scatter.

For this test, the target named is Aldehyde dehydrogenase, mitochondrial (Homo sapiens) (UniProt P05091). As to the kind of experiment: qHTS for Inhibitors of the Aldehyde Dehydrogenase Family (ALDH2) Primary screen (AID 2061308).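 Further: plate controls were vehicle for no effect and reference inhibitor for full effect; nearly all actives have a fitted effect of over 55% in size.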 As to conditions: ALDH2 enzyme inhibition qHTS, 1536-well; series mostly up to 56 µM; activity change, negative = inhibition: at the top concentration. On the technique in general: In qHTS, concentration-response curves come from the screen itself.
On to `O=C(OCC1=CC(Cl)C(O)C(OC(=O)c2ccccc2)C1O)c1ccccc1` (stereo not given), for which the “activity change, negative = inhibition” value is 8.68% [at 16.9 µM] (inactive).
With `COC(=O)[C@H]1[C@H]2C[C@@H]3c4[nH]c5cc(OC)ccc5c4CCN3C[C@H]2C[C@@H](OC(=O)/C=C/c2cc(OC)c(OC)c(OC)c2)[C@@H]1OC`, the “activity change, negative = inhibition” value was 4.33% [at 16.9 µM] (inactive).
Turning to `CC(=O)O[C@H]1[C@H](Oc2ccccc2COC(=O)C2(O)C=CCCC2=O)O[C@H](CO)[C@@H](O)[C@@H]1O` (stereo not given in full), the “activity change, negative = inhibition” value is 24.1% [at 28 µM] (inactive).
The figure for `Cc1nc2ccc(Oc3ccc(F)cc3)cc2c(=O)n1C[C@H]1CCCN(C(C)C)C1` is 6.06% (inactive).
In the case of `CC1=CC(=O)CC(C)(C)[C@H]1/C=C/C(CO)O[C@@H]1O[C@H](CO)[C@@H](O)[C@H](O)[C@H]1O` (stereo not given in full), the “activity change, negative = inhibition” value is 10% (inactive).
As for `CCC(NC(=O)CC(NC(=O)C(CO)NC(=O)C(CC)NC(=O)c1ccc[nH]1)c1ccccc1)C(=O)O` (stereo not given), the “activity change, negative = inhibition” value is 2.76% [at 16.9 µM] (inactive).
Regarding `C[C@@H](c1ccccc1)N(C(N)=NC#N)c1cccc2ncccc12`, the “activity change, negative = inhibition” value was 1% (inactive).
The figure for `OC[C@H]1O[C@@H](OCCc2ccccc2)[C@H](O[C@@H]2OC[C@@H](O)[C@H](O)[C@H]2O)[C@@H](O)[C@@H]1O` is -1.72% [at 28 µM] (inactive).
The figure for `C=C1C(=O)O[C@@H]2/C=C(\CO)CC/C=C(/C=O)C[C@H](O)[C@@H]12` is -4.22% (inactive).
To `C/C=C(\C)C(=O)OC1CC2C(CC=C3CC(OC4CC(OC)C(OC5CC(OC)C(OC6CC(OC)C(OC7CC(OC)C(OC8CC(OC)C(OC9OC(CO)C(O)C(O)C9O)C(C)O8)C(C)O7)C(C)O6)C(C)O5)C(C)O4)CCC32C)C2(O)CCC(C(C)=O)C12C` (stereo not given) belongs 14.2% [at 11.2 µM] (inactive).
For the molecule `CC(=O)OC/C(=C/C(=O)O)CC[C@@H]1C(C=O)=CC[C@@H]2C(C)(C)CCC[C@@]12C`, the “activity change, negative = inhibition” value was -3.24% (inactive).
In the case of `CC1(C)CCCC2(C)C1CC=C1C(=O)OC(O)C12O` (stereo not given), the “activity change, negative = inhibition” value is -9.97% (inactive).
The figure for `CC1(C)CC[C@]2(C(=O)O[C@@H]3O[C@H](CO[C@@H]4O[C@H](CO)[C@@H](O)[C@H](O)[C@H]4O[C@@H]4O[C@H](CO)[C@H](O)[C@H](O)[C@H]4O)[C@@H](O)[C@H](O[C@@H]4O[C@H](CO)[C@@H](O)[C@H](O)[C@H]4O)[C@H]3O)CC[C@]3(C)C(=CCC4[C@@]5(C)CC[C@H](O[C@@H]6OC[C@@H](O)[C@H](O)[C@H]6O)[C@@](C)(C(=O)O)C5CC[C@]43C)[C@@H]2C1` (stereo not given in full) is 6.97% [at 11.2 µM] (inactive); for `C=C1C[C@]23C[C@H]1CC[C@H]2[C@]1(C)CCC[C@@](C)(C(=O)O)[C@H]1[C@@H]3C(=O)O` it is 4.23% (inactive); for `CC(=O)OC1C(O)CC2(C)C(CCC(C)C23Cc2c(O)cc(CO)c(C=O)c2O3)C1(C)C` (stereo not given) it is -4.99% [at 28 µM] (inactive).
For `C=C(CCO)C(=O)OCC1OCC(OC(=O)C(=C)CCO[C@@H]2O[C@H](CO)[C@@H](O)[C@H](O)[C@H]2O)C(O)C1O` (stereo not given in full), the “activity change, negative = inhibition” value was -3.29% [at 28 µM] (inactive).
Consider `C=C1C[C@H](O)[C@@H](O)[C@@]2(C)C1[C@@H](O)[C@H]1OC(=O)C3[C@@H](C)[C@@H](O)[C@H](O)C2[C@]31C` (stereo not given in full), for which the “activity change, negative = inhibition” value is 1.85% (inactive).
As to `Cn1cc(C2=C(c3coc4ccccc34)C(=O)NC2=O)c2cc(Br)ccc21`, the “activity change, negative = inhibition” value was -21.3% (inactive).
With `COCC1OC(n2cnc3c(=O)[nH]cnc32)C(O)C1O` (stereo not given), the “activity change, negative = inhibition” value was -3.69% (inactive).
On to `CC1CCC2(C(=O)OC3OC(CO)C(O)C(O)C3O)CCC3(C)C(=CCC4C5(C)CCC(O)C(C)(CO)C5CCC43C)C2C1(C)O` (stereo not given), for which the “activity change, negative = inhibition” value was 3.29% [at 16.9 µM] (inactive).
As for `C=C(C)C1=C[C@@]2(C)C(=CC1=O)CC[C@@H](O)[C@@H]2C`, the “activity change, negative = inhibition” value is 1.62% (inactive).
In the case of `C=C(C)C(=O)O[C@H]1C[C@@](C)(OC(C)=O)[C@@]2(O)CC[C@@](C)(O)[C@H](OC(C)=O)[C@@]23OC(=O)C(COC)=C13`, the “activity change, negative = inhibition” value was -0.59% [at 28 µM] (inactive).
In the case of `C/C=C(\C)C(=O)O[C@H]1C=CC(=O)O[C@H]1/C=C/[C@H](O)[C@@H](C)O`, the “activity change, negative = inhibition” value is -1.45% (inactive).
As to `CC1C2=CC(=O)OC2(O)CC2C1C(OC(=O)c1ccccc1)C(OC(=O)c1ccccc1)C1(O)C2(C)CCC(O)C1(C)C(=O)O` (stereo not given), the “activity change, negative = inhibition” value is -7.06% [at 16.9 µM] (inactive).
To `COC1CC(=O)CCC(C)OC(=O)CC1O` (stereo not given) belongs -1.93% (inactive); to `CCC(C)C1NC(=O)C2C(C)CCN2C(=O)C(CC(O)CO)OC(=O)CCNC(=O)C(C)N(C)C(=O)C(C(C)C)N(C)C1=O` (stereo not given), -0.877% [at 16.9 µM] (inactive).
For `C/C1=C\CCC2=C[C@@H](OC2=O)c2c(C)coc2C1`, the “activity change, negative = inhibition” value was -1.41% (inactive).
With `C=C1C[C@@]23CCC4[C@@](C)(CCC[C@@]4(C)C(=O)OC)C2CC[C@@H]1C3` (stereo not given in full), the “activity change, negative = inhibition” value is -1.23% (inactive).
With `COC1=CC(=O)C=C(C)C12Oc1c(Cl)c(OC)cc(OC)c1C2=O` (stereo not given), the “activity change, negative = inhibition” value was -5.97% (inactive).
With `Cc1occc(=O)c1O[C@@H]1O[C@H](COC(=O)CC(C)(O)CC(=O)O)[C@@H](O)[C@H](O)[C@H]1O` (stereo not given in full), the “activity change, negative = inhibition” value is 9.07% [at 28 µM] (inactive).
In the case of `C=C1CC[C@@]2(OC1)O[C@H]1CC3[C@@H]4CC=C5C[C@@H](O)C[C@@H](O[C@@H]6OC[C@H](O)[C@H](O)[C@H]6O[C@@H]6O[C@@H](C)[C@H](O)[C@@H](O)[C@H]6O)[C@]5(C)C4CC[C@]3(C)[C@H]1[C@@H]2C` (stereo not given in full), the “activity change, negative = inhibition” value was 0.746% [at 16.9 µM] (inactive).
Take `COc1cc(O)c([C@@H](CC(=O)N2CC(C)CC(C)C2)c2ccc3c(c2)OCO3)c(OC)c1` (stereo not given in full): the “activity change, negative = inhibition” value is -7.46% (inactive).
As to `COc1ccc(S(=O)(=O)n2cnc3cc(C)c(C)cc32)cc1`, the “activity change, negative = inhibition” value was -11.4% (inactive).
The figure for `CC(=O)N1CCN(Cc2ccc([C@H](C)Nc3nccc(N4C(=O)OC[C@@H]4C(C)C)n3)cc2)CC1` is -0.75% (inactive); for `O=C(O)c1ccc(NC(=O)[C@H](CC2CCCC2)n2cnc(C(F)(F)F)c2)nc1` it is -2.71% (inactive).
On to `Cc1cc(O)c(C(C)C)cc1O[C@@H]1O[C@H](CO)[C@@H](O)[C@H](O)[C@H]1O`, for which the “activity change, negative = inhibition” value is 2.18% (inactive).
To `CC1(C)CC=C(c2cnc3ccccc3c2)c2cc(C(=O)Nc3ccc(C(=O)O)cc3)ccc21` belongs -11.6% (inactive); to `Cc1cc(N2CCCCC2)nc2ccccc12`, 0.414% (inactive); to `OCC1=CC[C@@H]2C=CO[C@@H](O[C@@H]3O[C@H](CO)[C@@H](O)[C@H](O)[C@H]3O)[C@H]12`, 6.82% (inactive).
For `CC(=O)c1cc2c(cc1O)OC(C)(C)C=C2`, the “activity change, negative = inhibition” value is 0.271% (inactive).
